Experimental data published in PubChem BioAssay AID1672 (Johns Hopkins Ion Channel Center, 2009).
Among all 310,000 compounds or so, about 2,600 (0.84%) were called active.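 The calls were made as follows: active = fluorescence ratio B-score at or below minus 3 SD of library scores, with starting-brightness B-score within 2 SD (cut at about -4.2 in these data); inactive = the rest.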 This excerpt belongs to a sample that is enriched for actives.

These compounds were tested against Inward rectifier potassium channel 2 (Mus musculus) (UniProt P35561) (assay: blocks the mouse Kir2.1 inward-rectifier potassium channel (AID 1672;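 also: channel flux triggered by added potassium and thallium sulfate stimulus; B-score of peak minus minimum fluorescence over baseline after thallium stimulus; more negative B-score means stronger Kir2.1 block with less thallium influx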)). Conditions: HEK293-Kir2.1, FluxOR thallium flux fluorescence; at 10 µM; stronger effect = lower value.
Sequence of Inward rectifier potassium channel 2 (Mus musculus) (P35561 whole entry, looked up): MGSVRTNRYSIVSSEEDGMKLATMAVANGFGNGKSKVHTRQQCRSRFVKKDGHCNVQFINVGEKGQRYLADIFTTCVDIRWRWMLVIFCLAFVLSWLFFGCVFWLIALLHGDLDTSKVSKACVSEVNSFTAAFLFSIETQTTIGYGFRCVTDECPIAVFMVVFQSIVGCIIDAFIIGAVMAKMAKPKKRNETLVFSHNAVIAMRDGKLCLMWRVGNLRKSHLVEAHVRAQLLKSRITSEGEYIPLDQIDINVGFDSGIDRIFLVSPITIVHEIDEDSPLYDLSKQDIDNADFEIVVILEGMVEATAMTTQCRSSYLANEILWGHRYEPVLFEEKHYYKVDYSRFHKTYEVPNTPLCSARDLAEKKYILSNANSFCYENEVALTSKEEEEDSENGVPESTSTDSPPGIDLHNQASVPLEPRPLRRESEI
In the case of `O=C(CSc1nnc(-c2cccnc2)n1Cc1ccco1)c1ccc(Cl)c(Cl)c1`, the B-score is reported as -0.81 (inactive). In the case of `Cc1ccc(S(=O)(=O)N2CCC(C(=O)NCCC3=CCCCC3)CC2)cc1C`, the B-score is reported as 0.61 (inactive). In the case of `O=C(O)[C@@H]1CCCN1c1ncnc2sc3c(c12)CCC3`, the B-score is reported as 0.12 (inactive). With `CC(C)Oc1ccc(S(=O)(=O)N2CCOCC2)cc1NC(=O)C1CSC2(C)CCC(=O)N12` (stereo not given) the B-score was -0.2 (inactive). In the case of `Cc1ccc(NC(=O)COc2coc(CN3CCc4ccccc4C3)cc2=O)cc1Cl`, the B-score is reported as -0.37 (inactive). In the case of `CCc1noc(C)c1C(=O)Oc1ccc(N(C)S(=O)(=O)c2ccc(C)c(C)c2)cc1`, the B-score is reported as -0.66 (inactive). For `Cc1nc(N)[nH]c(=O)c1Oc1cccc(C(F)(F)F)c1`, the B-score was 0.08 (inactive). With `CN1CCN(C2Cc3ccc(Cl)cc3Sc3ccc(F)cc32)CC1` (stereo not given) the B-score was -1.17 (inactive). In the case of `COc1ccc(Cl)cc1NC(=O)CN(C)C(=O)c1cc(-c2cccs2)nn1-c1ccccc1`, the B-score is reported as -0.85 (inactive). `O=C(NCCc1c[nH]c2ccccc12)c1cccc(Br)c1` was tested, and the B-score was -0.14 (inactive). In the case of `COc1ccc(NS(=O)(=O)c2ccc(C)c(C(=O)N(C)Cc3ccc(OC)cc3OC)c2)cc1`, the B-score is reported as 0.75 (inactive). For `CC(C)Nc1nnc(SC(C)C(=O)N(C)C2CCCCC2)s1` (stereo not given), the B-score was 1.34 (inactive). With `COc1ccccc1S(=O)(=O)c1c(C)cc(C)[nH]c1=O` the B-score was -1.21 (inactive). With `Cc1cc(OCCN2CCCC2)cc(C(C)C)c1` the B-score was -4.28 (active). For `COC(=O)c1ccc(NS(=O)(=O)c2cc3c4c(c2)C(C)C(=O)N4CCC3)cc1` (stereo not given), the B-score was -0.99 (inactive). In the case of `CC(C)NC(=S)N1CCN(C(c2ccccc2)c2ccccc2)CC1`, the B-score is reported as 0.81 (inactive). In the case of `COc1ccc(NC(=O)CSc2nnc(-c3cccs3)n2Cc2ccco2)cc1OC`, the B-score is reported as 0.49 (inactive). For `CN1CCN(CCCCOc2cccc3ccccc23)CC1`, the B-score was -1.84 (inactive). With `CCCCOC(=O)Cn1c(=N)n(CCN(CC)CC)c2ccccc21` the B-score was 1.01 (inactive). In the case of `CCn1c(COc2cccc(OC)c2)nnc1SCC(=O)N1CCOCC1`, the B-score is reported as 0.86 (inactive). `COc1ccc(C(O)(C2CCCCC2)C(CN2CCCC2)c2ccccc2)cc1` (stereo not given) was tested, and the B-score was -6.33 (active). For `COc1ccc(NC(=O)c2cc(-c3ccc(C)cc3)on2)cc1`, the B-score was 0.92 (inactive). For `COc1cccc(OCCCN2CCCCCC2)c1`, the B-score was 0.91 (inactive). In the case of `CC(C)N(C(=O)c1ccc(-c2ccccc2F)cc1)C(C)C`, the B-score is reported as -0.06 (inactive). `CCN1CCN(c2ccc(S(=O)(=O)N3CCCCC3)cc2NC(=O)c2cccc(NC(C)=O)c2)CC1` was tested, and the B-score was 0.95 (inactive). With `COc1ccc(NC(=O)/C(Cl)=C(/Cl)S(=O)Cc2ccc(C)cc2)cn1` (stereo not given) the B-score was -5.16 (active). `O=C(CN1CCOCC1)Nc1cccc([N+](=O)[O-])c1` was tested, and the B-score was -1.26 (inactive). For `Clc1ccc(-c2cc(C3CCNCC3)[nH]n2)c(Cl)c1`, the B-score was -12.6 (active). For `COc1cc(C(=O)N(C)Cc2cccc(OC)c2OC)ccc1OCC(=O)Nc1cccc(C(F)(F)F)c1`, the B-score was 1.36 (inactive). In the case of `CCCOc1ccc(Cn2ccnc2)cc1[N+](=O)[O-]`, the B-score is reported as -0.79 (inactive). In the case of `CCCCn1c(N)c(N(CC(C)C)C(=O)c2cccc(S(=O)(=O)N3CCN(C(C)=O)CC3)c2)c(=O)[nH]c1=O`, the B-score is reported as -1.82 (inactive). In the case of `COc1ccc(C)cc1NC(=O)CSc1nnc2ccc(-c3ccccn3)nn12`, the B-score is reported as 0.98 (inactive). `COc1ccc(-c2c(C#Cc3ccccc3)c3ccccc3n2C)cc1` was tested, and the B-score was 0.01 (inactive). In the case of `CCCCN1C(N)=NC[C@@H]1Cc1ccccc1`, the B-score is reported as 1.05 (inactive). In the case of `Cc1ccc(-c2nn(-c3ccc(F)cc3)cc2C(=O)NCC(c2cccs2)N2CCOCC2)cc1` (stereo not given), the B-score is reported as 1.38 (inactive). With `COc1ccc(CCC(C)N2CCc3ccccc3C2)cc1` (stereo not given) the B-score was -8.02 (active). With `COc1ccc(CCNc2cc(N3CCN(C(=O)c4ccccc4OC)CC3)ccc2[N+](=O)[O-])cc1OC` the B-score was -0.2 (inactive). For `CC1(C)Oc2ccc3ccc(=O)oc3c2/C(=N/O)C1=O`, the B-score was -3.77 (inactive). `Cc1onc(-c2ccccc2Cl)c1C(=O)OCc1nnc(-c2ccccc2)o1` was tested, and the B-score was 0.59 (inactive). With `[O-][n+]1ccc(OCc2ccccc2)cc1` the B-score was 0.47 (inactive). With `O=C(NCC1CC1)c1onc(CSc2ccccc2)c1C(=O)NCC1CC1` the B-score was -0.33 (inactive). With `CCCNC(=O)CSc1nc(Cc2ccccc2)nc2ccccc12` the B-score was -5.07 (active). `Cc1ccc2nc(C)c3c(c2c1)N(c1ccccc1)CC3` was tested, and the B-score was -13.2 (active). For `CCn1cc(CN2CCC(C(=O)Nc3cccc(-c4cccc(Cl)c4)c3)CC2)cn1`, the B-score was -6.62 (active). With `CN(C)S(=O)(=O)c1cccc(C(=O)OCC(=O)N2CCCC2=O)c1` the B-score was 0.88 (inactive). `O=C(CNC(=O)C12CC3CC(CC(C3)C1)C2)OCC(=O)N1CCCCC1` was tested, and the B-score was 1.97 (inactive). `CC1C(=O)N2CCCc3cc(S(=O)(=O)NCc4ccc(F)cc4)cc1c32` (stereo not given) was tested, and the B-score was -0.21 (inactive). `CCOC(=O)C(C)Sc1nnc(CSc2nc3nc(C)cc(C)n3n2)o1` (stereo not given) was tested, and the B-score was 0.45 (inactive). In the case of `Cc1cc(C)c(S(=O)(=O)NCC(c2ccc3c(c2)OCO3)N2CCOCC2)c(C)c1` (stereo not given), the B-score is reported as -1.24 (inactive). In the case of `CCOc1ccc(C(c2c(C)[nH][nH]c2=O)c2c(C)[nH][nH]c2=O)cc1OCC`, the B-score is reported as -0.06 (inactive). `CN(C)CCOc1ccc(Cl)cc1C(C)(C)C` was tested, and the B-score was -4.91 (active). In the case of `CCOC(=O)N1CCN(C(=O)c2ccccc2SCC(=O)NCC2CCCCC2)CC1`, the B-score is reported as -1.08 (inactive). `COc1ccc(Nc2nnc(C)c3ccccc23)cc1` was tested, and the B-score was -0.1 (inactive). In the case of `O=C(Nc1ncccc1O)c1ccc(S(=O)(=O)N2CCCC2)cc1`, the B-score is reported as -0.16 (inactive). In the case of `c1ccc(C2CNCc3c2ccc2ccccc32)cc1` (stereo not given), the B-score is reported as -11.2 (active). For `COc1ccc(NC(=O)CSc2nnc(Cc3ccccc3)c(=O)n2N)cc1`, the B-score was -1.28 (inactive). In the case of `CC12CN(Cc3ccccc3)CC(C)(CN(Cc3ccccc3)C1)C2=NO`, the B-score is reported as -8.19 (active). With `OC(COc1ccc(F)cc1Cl)CN1CCc2ccccc2C1` (stereo not given) the B-score was -5.33 (active). With `CC1CN(CCCOc2ccccc2-c2ccccc2)CC(C)O1` (stereo not given) the B-score was -4.04 (inactive). For `C[C@H](NC(=O)OC(C)(C)C)c1nnc(SCC(N)=O)o1`, the B-score was -0.34 (inactive).
